Results: the supplement of paper PMC8728848
About 410 targets per protein were measured; listed, in parts, are those with the strongest signals and a random draw of the rest.

How the values were obtained:
Experiment in all cases: glycan array binding signal (z-score within array); higher = stronger binding
Details in all cases: glycan notation: IUPAC condensed, linker removed
[1] = molecular target: Gal(b1-4)GlcNAc(b1-3)Gal(b1-4)GlcNAc(b1-3)Gal(b1-4)GlcNAc(b1-3)Gal(b1-4)GlcNAc(b1-3)Gal(b1-4)GlcNAc(b1-2)Man(a1-3)[Gal(b1-4)GlcNAc(b1-3)Gal(b1-4)GlcNAc(b1-3)Gal(b1-4)GlcNAc(b1-3)Gal(b1-4)GlcNAc(b1-3)Gal(b1-4)GlcNAc(b1-2)Man(a1-6)]Man(b1-4)GlcNAc(b1-4)GlcNAc
Procedure, shortened: (§1)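 Negative Z-scores can be read as non-binding. The Z-score is calculated within each array and then averaged across arrays of one protein sequence at different concentrations or buffers and across linkers. Arrays, 3228 in all, were curated from the Consortium for Functional Glycomics database and kept only where the protein sequence was available.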

[2] = molecular target: Gal(b1-4)GlcNAc(b1-3)Gal(b1-4)GlcNAc(b1-3)Gal(b1-4)GlcNAc(b1-3)Gal(b1-4)GlcNAc(b1-3)Gal(b1-4)GlcNAc(b1-2)[Gal(b1-4)GlcNAc(b1-3)Gal(b1-4)GlcNAc(b1-3)Gal(b1-4)GlcNAc(b1-3)Gal(b1-4)GlcNAc(b1-3)Gal(b1-4)GlcNAc(b1-6)]Man(a1-6)[Gal(b1-4)GlcNAc(b1-3)Gal(b1-4)GlcNAc(b1-3)Gal(b1-4)GlcNAc(b1-3)Gal(b1-4)GlcNAc(b1-3)Gal(b1-4)GlcNAc(b1-2)Man(a1-3)]Man(b1-4)GlcNAc(b1-4)[Fuc(a1-6)]GlcNAc
Procedure, shortened: as §1

[3] = molecular target: Gal(b1-4)GlcNAc(b1-3)Gal(b1-4)GlcNAc(b1-3)Gal(b1-4)GlcNAc(b1-3)Gal(b1-4)GlcNAc(b1-3)Gal(b1-4)GlcNAc(b1-3)Gal(b1-4)GlcNAc(b1-2)Man(a1-3)[Gal(b1-4)GlcNAc(b1-3)Gal(b1-4)GlcNAc(b1-3)Gal(b1-4)GlcNAc(b1-3)Gal(b1-4)GlcNAc(b1-3)Gal(b1-4)GlcNAc(b1-3)Gal(b1-4)GlcNAc(b1-2)Man(a1-6)]Man(b1-4)GlcNAc(b1-4)GlcNAc
Procedure, shortened: as §1

[4] = molecular target: Gal(b1-4)GlcNAc(b1-3)[Gal(b1-4)GlcNAc(b1-6)]Gal(b1-4)GlcNAc
Procedure, shortened: as §1

Gal3S(b1-3)GlcNAc = molecular target: Gal3S(b1-3)GlcNAc
Procedure, shortened: as §1

Gal3S4S(b1-4)GlcNAc = molecular target: Gal3S4S(b1-4)GlcNAc
Procedure, shortened: as §1

Gal4S(b1-4)GlcNAc = molecular target: Gal4S(b1-4)GlcNAc
Procedure, shortened: as §1

[5] = molecular target: GalNAc(b1-4)GlcNAc(b1-3)GalNAc(b1-4)GlcNAc
Procedure, shortened: as §1

Glc(b1-4)Glc = molecular target: Glc(b1-4)Glc
Procedure, shortened: as §1

Glc(b1-6)Glc = molecular target: Glc(b1-6)Glc
Procedure, shortened: as §1

[6] = molecular target: GlcNAc(a1-4)Gal(b1-4)GlcNAc(b1-3)Gal(b1-4)GlcNAc
Procedure, shortened: as §1

[7] = molecular target: GlcNAc(a1-6)Gal(b1-4)GlcNAc
Procedure, shortened: as §1

[8] = molecular target: GlcNAc(b1-2)[GlcNAc(b1-4)]Man(a1-3)[GlcNAc(b1-4)][GlcNAc(b1-2)Man(a1-6)]Man(b1-4)GlcNAc(b1-4)GlcNAc
Procedure, shortened: as §1

[9] = molecular target: GlcNAc(b1-3)Gal(b1-4)GlcNAc(b1-3)Gal(b1-4)GlcNAc(b1-3)Gal(b1-4)GlcNAc(b1-2)Man(a1-3)[GlcNAc(b1-3)Gal(b1-4)GlcNAc(b1-3)Gal(b1-4)GlcNAc(b1-3)Gal(b1-4)GlcNAc(b1-2)Man(a1-6)]Man(b1-4)GlcNAc(b1-4)[Fuc(a1-6)]GlcNAc
Procedure, shortened: as §1

GlcNAc(b1-3)GalNAc = molecular target: GlcNAc(b1-3)GalNAc
Procedure, shortened: as §1

[10] = molecular target: GlcNAc(b1-6)Gal(b1-4)GlcNAc
Procedure, shortened: as §1

[11] = molecular target: Neu5Ac(a2-3)Gal(b1-3)GalNAc6S
Procedure, shortened: as §1

[12] = molecular target: Neu5Ac(a2-3)Gal(b1-4)GlcNAc(b1-3)Gal(b1-4)GlcNAc(b1-3)[Neu5Ac(a2-3)Gal(b1-4)GlcNAc(b1-3)Gal(b1-4)GlcNAc(b1-6)]GalNAc
Procedure, shortened: as §1

[13] = molecular target: Neu5Ac(a2-3)Gal(b1-4)[Fuc(a1-3)]GlcNAc(b1-3)Gal
Procedure, shortened: as §1

[14] = molecular target: Neu5Ac(a2-3)Gal(b1-4)[Fuc(a1-3)]GlcNAc(b1-3)Gal(b1-4)[Fuc(a1-3)]GlcNAc(b1-3)Gal(b1-4)[Fuc(a1-3)]GlcNAc
Procedure, shortened: as §1

[15] = molecular target: Neu5Ac(a2-3)Gal(b1-4)[Fuc(a1-3)]GlcNAc(b1-3)GalNAc
Procedure, shortened: as §1

[16] = molecular target: Neu5Ac(a2-3)[GalNAc(b1-4)]Gal(b1-4)Glc
Procedure, shortened: as §1

Neu5Ac(a2-6)Gal = molecular target: Neu5Ac(a2-6)Gal
Procedure, shortened: as §1

Neu5Ac(a2-6)GalNAc = molecular target: Neu5Ac(a2-6)GalNAc
Procedure, shortened: as §1

[17] = molecular target: Neu5Ac(a2-6)GalNAc(b1-4)GlcNAc
Procedure, shortened: as §1

Neu5Ac(b2-6)GalNAc = molecular target: Neu5Ac(b2-6)GalNAc
Procedure, shortened: as §1

B1: ECL (Erythrina cristagalli), Q6YD91 (protein)
chain: VETISFSFSEFEPGNNDLTLQGAAIITQSGVLQLTKINQNGMPAWDSTGRTLYTKPVHIWDMTTGTVASFETRFSFSIEQPYTRPLPADGLVFFMGPTKSKPAQGYGYLGVFNNSKQDNSYQTLAVEFDTFSNPWDPPQVPHIGIDVNSIRSIKTQPFQLDNGQVANVVIKYDASSKILLAVLVYPSSGAIYTIAEIVDVKQVLPEWVDVGLSGATGAQRDAAETHDVYSWSFHASLPETND
[1]
  glycan array binding signal (z-score): 3.35
[2]
  glycan array binding signal (z-score): 5.32
[3]
  glycan array binding signal (z-score): 2.02
[4]
  glycan array binding signal (z-score): 3.6
Gal3S(b1-3)GlcNAc
  glycan array binding signal (z-score): -0.33
Gal3S4S(b1-4)GlcNAc
  glycan array binding signal (z-score): -0.359
Gal4S(b1-4)GlcNAc
  glycan array binding signal (z-score): -0.487
[5]
  glycan array binding signal (z-score): 3.31
Glc(b1-4)Glc
  glycan array binding signal (z-score): -0.25
Glc(b1-6)Glc
  glycan array binding signal (z-score): -0.304
[6]
  glycan array binding signal (z-score): -0.028
[7]
  glycan array binding signal (z-score): -0.358
[8]
  glycan array binding signal (z-score): -0.235
[9]
  glycan array binding signal (z-score): 0.001
GlcNAc(b1-3)GalNAc
  glycan array binding signal (z-score): -0.196
[10]
  glycan array binding signal (z-score): -0.23
[11]
  glycan array binding signal (z-score): -0.378
[12]
  glycan array binding signal (z-score): -0.038
[13]
  glycan array binding signal (z-score): -0.424
[14]
  glycan array binding signal (z-score): -0.241
[15]
  glycan array binding signal (z-score): -0.17
[16]
  glycan array binding signal (z-score): -0.505
Neu5Ac(a2-6)Gal
  glycan array binding signal (z-score): -0.186
Neu5Ac(a2-6)GalNAc
  glycan array binding signal (z-score): -0.481
[17]
  glycan array binding signal (z-score): -0.3
Neu5Ac(b2-6)GalNAc
  glycan array binding signal (z-score): -0.388
